DRD3 antagonist = antagonists of human D3 dopamine receptor. P35462. D3R cells, DiscoveRx beta-arrestin luminescence, antagonist mode; hits give low values. max response, negative = inhibition, %. 2.5% of 360,000 active. AID 652054; in the data active = max response below about -50%; inconclusive = no clear call, values can overlap the other calls; also: % is scaled to controls: 0 for no effect and ±100 for the full control effect
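Cells plated overnight at 1500 cells/well, then exposed to library compounds with dopamine controls for 90 minutes at 37 degrees C. DiscoveRx reagent added for 30–60 minutes at room temperature; luminescence read, quantitative HTS format.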
LDHA block = blocks human lactate dehydrogenase A | activity change, % (values are at about 110 or 230 µM) | purified LDHA, NADH/diaphorase-resazurin fluorescence; hits give low values | AID 1347041 | 0.15% of 480,000 active | P00338; in the data active = activity change below about -30%; inconclusive = mostly about -25% to -30%;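 also: plate controls were DMSO wells for no effect and wells without enzyme for full effect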
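LDH5 2 nM; NADH 0.06 mM, pyruvate 0.2 mM; 200 mM Tris pH 7.4, EDTA, Tween-20; 5 min RT. Detection: diaphorase 0.133 mg/mL + resazurin 37 µM, fluorescence ex540/em590 at 0 and 20 min; normalized to enzyme-free and DMSO wells.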
PI4K2A block = PI4K2A (human) kinase inhibition; purified PI4K2A, ADP-Glo luminescence, 1 h; hits give low values; 0.13% of 420,000 active; Q9BTU6; AID 1346378; activity change, negative = inhibition, % at 76.9 µM; in the data active = activity change below about -50%; inconclusive = mostly about -30% to -49%;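 also: -100% = wells without enzyme as full effect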
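PI4K2A activity was measured by ADP-Glo luminescence: enzyme (4 ug/mL stock) and phosphatidylinositol (1.2 mM stock) in Tris pH 7.5/MgCl2/EGTA/Triton X-100 buffer were reacted with ATP (300 microM stock) for one hour at ambient temperature.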
D3 ag = agonists of human D3 dopamine receptor; P35462; D3R DiscoveRx beta-arrestin cells, luminescence, 90 min; max activation, %; 0.58% of 410,000 active; AID 652048; in the data active = max activation above about 30%; also: 0% is about no effect
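Agonist mode: compounds and dopamine controls were applied to plated cells for 90 min at 37 degrees C after an overnight attachment at 1500 cells/well. Luminescent read-out followed 30 - 60 minutes at room temperature with DiscoveRx detection reagent.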
PI5P4K alpha inh = inhibitors of human PI5P4K alpha | P48426 | PI5P4Kalpha enzyme, ADP-Glo luminescence, 60 min; hits give low values | max response, % | 1.2% of 330,000 active | AID 652105; active = max response of -50% or lower; inconclusive = between -30% and -50%; inactive = -30% or higher; also: value at the top dose of about 77 µM; % is scaled to controls: 0 for no effect and ±100 for the full control effect
Target sequence (P48426 whole entry, looked up): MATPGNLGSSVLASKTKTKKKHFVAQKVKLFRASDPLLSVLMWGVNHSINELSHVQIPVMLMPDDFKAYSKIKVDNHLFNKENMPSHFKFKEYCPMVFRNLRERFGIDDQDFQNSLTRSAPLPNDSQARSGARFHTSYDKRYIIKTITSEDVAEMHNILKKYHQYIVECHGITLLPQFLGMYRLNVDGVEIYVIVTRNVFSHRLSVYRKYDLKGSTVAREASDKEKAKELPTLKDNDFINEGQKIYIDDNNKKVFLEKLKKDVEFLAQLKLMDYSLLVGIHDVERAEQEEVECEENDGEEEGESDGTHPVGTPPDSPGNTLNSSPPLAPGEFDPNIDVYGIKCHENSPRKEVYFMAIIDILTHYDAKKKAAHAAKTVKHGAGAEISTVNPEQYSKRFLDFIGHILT
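ADP-Glo luminescence end-point after a 60 min room-temperature kinase reaction. PI5P4Kalpha and substrate in HEPES pH 7.4 buffer with EGTA, 0.1% CHAPS and 5% DMSO; ATP at 5 microM final.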
* = called active by the depositor; ? = inconclusive; . = not tested or not shown; ! = repeats disagree. Sampled rows, rich in hits. Any-hit rate of the full collection: about 3.3%.

SMILES	DRD3 antagonist	LDHA block	PI4K2A block	D3 ag	PI5P4K alpha inh
Cc1ccc(CNC(=O)CSc2nc3ccccc3nc2N2CCCC2)cc1	.	0.1	.	.	.
CC(Sc1nc2ccccc2o1)C(=O)c1c[nH]c2ccccc12 (stereo not given)	.	7.3	.	.	.
CCCCN(Cc1ccccc1)c1ccc(NS(=O)(=O)c2ccccc2C)cc1C(=O)O	.	1.4	.	.	.
CC(O)(c1cccc(F)c1)c1nc(-c2ccoc2)cs1 (stereo not given)	2.0	-2.6	-11.8	-2.3	-3.4
Cc1c(Cl)cccc1NC(=O)Nc1ccc2c(c1)N(C(=O)c1ccccc1)CC2	.	0.3	.	.	.
CSc1cccc(NC(=O)/C=C/c2ccccc2)c1	-27.7	-1.3	-2.2	-22.2	.
C1=CC2CC1CC2CN1CCN(c2ccccc2)CC1 (stereo not given)	-54.4*	-2.9	3.0	-9.3	.
CCOc1ccc(C=NNc2ccc(S(=O)(=O)Nc3ccccc3C(=O)O)cc2[N+](=O)[O-])cc1OC	-11.8	-9.4	-0.5	-2.2	-74.3*
CCc1cccc2c(C(=O)COC(=O)c3cccc(S(=O)(=O)N(C)C4CCCCC4)c3)c[nH]c12	15.7	0.1	0.2	-0.9	-68.5*
O=P(c1ccccc1)(c1ccccc1)N(c1ccccc1)c1ccccc1	-53.5*	-6.8	-0.3	-9.0	0.3
CN1C2CCC1/C(=C\c1ccccc1F)C(=O)/C2=C/c1ccccc1F	-53.6*	-2.6	-2.6	-7.6	3.6
O=S1(=O)C=C[C@@H](COCc2ccccc2)N1Cc1ccc(Br)cc1	-50.8*	-10.7	-0.6	-10.4	19.3
O=C1C(Cc2ccccc2)Nc2ncnc(N3CCc4ccccc4C3)c2N1Cc1ccccc1 (stereo not given)	-17.6	-1.1	-5.0	26.3	-24.2
Cc1ccc(OC(=O)C(c2ccccc2)c2ccccc2)cc1	.	3.8	.	.	.
Cc1cc2nc3ccc(=[N+](C)C)cc-3sc2cc1N	-54.1*	9.9	?	-16.3	-18.0
Cc1cc(=O)oc2c(C)c(OCC(=O)Nc3ccc(Br)cc3)ccc12	.	-1.9	.	.	.
OC1(c2ccc(Cl)cc2)CCN(Cc2c[nH]c3ccccc23)CC1	-100.9*	-5.5	2.5	-86.5	5.1
O=C(CN1CCOCC1)Nc1ccc(S(=O)(=O)NC2CCCCC2)cc1	14.7	6.2	-9.0	1.8	.
O=C(/C=C/c1ccco1)c1ccc(NC(=O)C23CC4CC(CC(C4)C2)C3)cc1	0.8	-3.4	-21.3	-0.6	-76.9*
N#Cc1c(NC(=O)c2ccc(Br)o2)n(-c2ccccc2)c2nc3ccccc3nc12	14.5	-0.7	-51.6*	-2.2	-10.5
O=c1c2c3c(sc2n(Cc2cc(=O)n4ccccc4n2)c(=O)n1-c1ccc(Cl)cc1)CCC3	.	-0.9	0.4	0.0	.
O=[N+]([O-])c1cc(Cl)cc(/C=N/NC(=S)Nc2ccc(S(=O)(=O)N3CCOCC3)cc2)c1O	-53.8*	-5.0	17.3	-18.6	-85.0*
CC(=O)c1ccc(NC(=O)Nc2ccc(Cl)cc2)cc1	10.5	-8.8	-0.1	0.5	.
CC[C@@H](C(=O)[C@@H](C)[C@@H](O)[C@H](C)CCc1ccc(C)c(O)c1C(=O)O)[C@H]1O[C@](CC)([C@H]2CC[C@](O)(CC)[C@H](C)O2)C[C@@H]1C	275.1	-12.2	2.1	207.5*	?
O=C(O)C(Sc1ccccc1)c1ccccc1 (stereo not given)	.	7.8	.	.	.
SMILES	DRD3 antagonist	LDHA block	PI4K2A block	D3 ag	PI5P4K alpha inh
CN(C)S(=O)(=O)c1ccc(Cl)c(C(=O)NC2CCN(Cc3ccccc3)C2)c1 (stereo not given)	-58.9*	-13.2	2.6	-13.3	-0.1
CC(=O)Nc1nc(N2C(=O)c3ccccc3C2=O)n(-c2ccccc2)n1	-63.3*	11.4	-1.8	-1.2	1.7
Oc1ccc(F)c2cccnc12	-15.1	31.1	-28.7	-7.9	?
CC(C)NC(=O)/C(=C\c1cccc([N+](=O)[O-])c1)NC(=O)c1ccccc1	-107.1*	0.7	4.3	-4.2	.
CCCNc1c(NS(=O)(=O)c2ccc(Cl)cc2)c(=O)oc2ccccc12	.	7.6	.	.	.
CC(COc1ccccc1)NN (stereo not given)	.	.	-12.0	67.1*	.
NC(=O)CC(NC(=O)Cc1ccc(Br)cc1)c1ccc(N2CCC(Cc3ccccc3)CC2)c([N+](=O)[O-])c1 (stereo not given)	-97.2*	-15.2	2.4	-2.0	-1.8
CNC(=S)N/N=C/c1ccc(SC)cc1	.	1.3	.	.	.
COCCN(CC(N)=O)S(=O)(=O)c1ccc(F)cc1	.	1.5	.	.	.
CC(=O)c1ccc(C(C)(C)C)cc1NC(=O)c1ccc(C)cc1	.	-0.7	.	.	.
O=S(=O)(c1cccc(C(F)(F)F)c1)n1c(/C=C/c2ccccc2)nc2ccccc21	.	2.2	-60.6*	2.3	.
COc1ccc(NS(=O)(=O)c2ccc(NC(=S)NC(=O)c3ccc(Br)cc3)cc2)nn1	-53.1*	-5.9	1.4	-16.5	-11.3
COc1ccc(C(=O)ON=C(C)c2nccs2)cc1	0.0	-9.6	-66.2*	-9.3	?
COc1ccc(S(=O)(=O)C(C#N)c2nc3ccccc3nc2N2CCN(C)CC2)cc1 (stereo not given)	.	8.9	.	.	.
O=C(CCc1ccccc1)N[C@H]1[C@H](OCc2ccccc2)CCC[C@@]12C(=O)N(Cc1ccccc1)c1ccc(-c3ccccn3)cc12	.	.	2.1	.	.
CC1=Nc2ccccc2/C1=C/c1sc(=N)n(-c2nccs2)c1O	-96.1*	-7.7	4.0	-9.3	-70.4*
O=C(O)C(c1c[nH]c2cc(F)ccc12)N1CCN(Cc2cccc3ccccc23)CC1 (stereo not given)	.	6.7	.	.	.
Cc1[nH]c2nc3ccccc3n2c(=O)c1Cc1ccccc1	.	-9.2	.	.	.
Cc1cc(N2CCN(C3CCCCC3)CC2)nc2cccc(O)c12	-83.9*	7.6	-3.1	-9.8	-2.6
CC(C)(Oc1ccc(Cl)cc1)C(=O)NCC(c1ccco1)N1CCCCC1 (stereo not given)	-12.7	-5.8	0.9	-25.1	-1.6
COc1ccc(C)cc1CN1CCN(C(=O)c2cc(C3CC3)nn2-c2ccccc2)CC1	.	2.9	.	.	.
CCCN(CC(=O)N(C)Cc1ccsc1)Cc1ccccc1	.	4.2	.	.	.
CC(O)CNCCCOc1ccc(Cl)cc1C(C)(C)C (stereo not given)	-52.7*	-11.5	-6.1	-14.2	30.3

Screening results from PubChem.
